Tau ThT inhib – qHTS for Inhibitors of Tau Fibril Formation, Thioflavin T Binding; Microtubule-associated protein tau (Homo sapiens), P10636; recombinant tau K18 P301L, heparin-induced fibrillization, ThT fluorescence; Potency, µM (series often up to 57.4 µM), inactives show top-dose activity, negative = inhibition, hits mostly inhibitors; actives 2.1% (n = 270,000); AID 1460, 2008; note: potency is the fitted concentration of half-maximal effect; nearly all actives have a fitted effect of over 55% in size
Target sequence (P10636 561-689 P618L limits assumed): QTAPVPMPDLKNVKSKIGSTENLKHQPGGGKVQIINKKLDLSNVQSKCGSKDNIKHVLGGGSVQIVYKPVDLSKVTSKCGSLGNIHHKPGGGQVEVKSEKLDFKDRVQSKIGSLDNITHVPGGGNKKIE
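Heparin-induced (20 uM) aggregation of recombinant human K18 P301L tau, 15 uM unlabeled with 0.24 uM labeled, pH 7 acetate buffer, 6 hr at 37 C with compound. Fibrils quantified by 30 uM ThT fluorescence after 1 hr ambient incubation.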
Tau fibril FP – qHTS for Inhibitors of Tau Fibril Formation, Fluorescence Polarization; Microtubule-associated protein tau (Homo sapiens), P10636; K18 P301L tau heparin fibrillization, Alexa594 FP, 6 h; Potency, µM (titrated, usually from 57.7 µM), inactives show top-dose activity, negative = inhibition, hits mostly inhibitors; actives 0.39% (n = 280,000); AID 1468, 2008; note: potency is the fitted concentration of half-maximal effect; nearly all actives have a fitted effect of over 55% in size
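Heparin (20 uM) drove fibril formation of recombinant tau K18 P301L, 15 uM unlabeled with 0.24 uM Alexa 594 label, for 6 hr at 37 C in 100 mM sodium acetate pH 7. Fluorescence polarization (555/632 nm) read 1 hr after 30 uM ThT.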
Tau fluor counter – Counterscreen qHTS for Inhibitors of Tau Fibril Formation, Fluorescence Polarization; AID 1463, 2008; Potency, µM (titrated, usually from 57.7 µM), for inactives: at the top dose activity change, negative = decrease; tau K18 P301L (four-repeat tau fragment) Alexa594 fluorescence, heparin fibrillization; actives 0.93% (n = 280,000); note: potency is the fitted concentration of half-maximal effect; nearly all actives have a fitted effect of over 55% in size
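Human K18 P301L tau (15 uM unlabeled plus 0.24 uM Alexa 594-labeled, final) in 100 mM sodium acetate pH 7 was mixed with compound and 20 uM heparin and incubated 6 hr at 37 C.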
Sfp inh – qHTS Assay for Inhibitors of Bacillus subtilis Sfp phosphopantetheinyl transferase (PPTase). Biochemical Sfp PPTase activity, qHTS. Potency, µM, for inactives: largest response in the series, negative = inhibition, actives largely listed as inhibitors. actives 3.5% (n = 310,000). AID 1490, 2009;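 note: the enzyme is Sfp with the accession as filed and its product quenches rhodamine fluorescence; potency is the fitted concentration of half-maximal effect; 0% = enzyme reaction without inhibitor and -100% = no enzyme wells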
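With Hepes-Na pH 7.6 buffer containing 10 mM MgCl2, Sfp (15 nM) modified BHQ-2-YbbR (12.5 uM) using rhodamine-CoA (5 uM). Two reads 30 minutes apart at 525/598 nm yielded each well's rate.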
Coupling enz – qHTS Assay for Inhibitors of Fructose-1,6-bisphosphate Aldolase from Giardia Lamblia: Coupling assay counterscreen; activity change, negative = inhibition, % at 58.2 µM, hits read low; AID 2472, 2010; actives 0.67% (n = 290,000); coupling enzyme system counterscreen, AmpLite Red fluorescence; in the data active = activity change below about -30%
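Coupling enzymes only (glyceraldehyde-3-phosphate) + compound, at 57.5 uM final, 10 min RT; add substrate/coupling/AmpLite Red mix, 20 min RT; fluorescence ex 525/em 598 nm. Actives flag coupling-system interference.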
* hit, by the source's call; ? = inconclusive; / = not tested or not shown; [ ] = another dose, or the depositor's remark. Hits are enriched below; roughly 5.2% of the tested compounds scored in any of these assays. Unless noted, calls come from the whole dose curve; as a rule, active = well fitted curve in the direction sought with a large enough effect; inconclusive = small, poorly fitted or top-dose-only effect, or another doubt; inactive = no such curve, though single readings can be large; an effect the other way counts as inactive or inconclusive. Unless noted, % is set by controls: 0 for no effect and ±100 for the full control effect.

SMILES	Tau ThT inhib	Tau fibril FP	Tau fluor counter	Sfp inh	Coupling enz
CSc1nc(SCCO)c2sc3nc(-c4ccco4)c4c(c3c2n1)CC(C)(C)OC4	?	-16%	-6%	20µM*	0
CC(C)Cn1c(=O)c2sccc2n2c(CCCC(=O)NCCc3ccc(Cl)cc3)nnc12	-6%	5%	-16%	/	/
CCCCC1CCC(C(=O)N2CC(=O)Nc3ccc(Br)cc3C2c2ccc(F)cc2)CC1 (stereo not drawn)	-12%	-5%	-10%	/	/
CC1(C)CC(=O)c2cc(-c3nc(-c4ccc(Cl)cc4)cs3)c(=O)n(-c3ccc(Cl)cc3)c2C1	16%	?	3%	/	/
CCOC(=O)C(NC(=O)CC)(Nc1nc2c(s1)CCCC2)C(F)(F)F (stereo not drawn)	-9%	-3%	-7%	10%	4
CCc1ccc2oc(-c3cc(NC(=O)c4cccs4)ccc3Cl)nc2c1	-8%	13µM*	?	/	/
O=C(O)CN(CC(=O)O)Cc1cc2c(-c3ccccc3C(=O)O)c3cc(CN(CC(=O)O)CC(=O)O)c(=O)cc-3oc2cc1O	?	22µM*	-7%	56µM*	-4
Cc1cccc2nc(-c3ccco3)c(Nc3ccc4c(c3)OCCO4)n12	-16%	9%	-22%	-1%	0
Nc1nc(-c2c[nH]c3ccccc23)cs1	16µM*	?	16µM*[quencher]	22µM*	-9
COc1ccc(Cl)cc1C(=O)Nc1ccc(NC(C)=O)cc1	5%	8%	-7%	17%	0
COc1ccc(CC(=O)Nc2ccc3nc(Nc4cccc(Cl)c4)cc(C)c3c2)cc1OC	?	?	2.5µM*[quencher]	/	/
Cc1cc(C2=NNC(=NC3CCCCC3)SC2)c(C)n1-c1c(C)n(C)n(-c2ccccc2)c1=O	-5%	-3%	-13%	?	6
N[C@@H](C(=O)O)c1ccc(C(=O)O)c(C(=O)O)c1	6%	2%	-2%	4%	-2
COc1cccc(-c2ccc3c(N)c(C(=O)Nc4cc(F)ccc4F)sc3n2)c1	?	12%	?	/	/
O=S(=O)(c1ccc(-n2cnnn2)cc1)N1CCN(c2cccc(C(F)(F)F)c2)CC1	6%	-11%	3%	/	/
COC(=O)[C@@H]1C[C@H]1[C@@H](NC(=O)Oc1ccc(F)cc1)c1ccccc1	?	3%	-15%	9%	0
O=C(Nc1nnc(S(=O)(=O)N2CCOCC2)s1)c1cccc(F)c1	?	?	?	16%	-16
CCOC(=O)C1=C[C@@H](C(=O)OCC)[C@@H]2C3=C(C(=O)C2(C)C)[C@H](c2ccccc2)[C@@H]2C(=O)N(c4ccccc4)C(=O)[C@@H]2[C@@H]3C1	/	/	/	10%	-3
COc1cccc(-c2cncnc2NCc2cccs2)c1	/	/	/	4%	10
Cc1ccc(NC(=O)N2CCc3cc(S(=O)(=O)N4CCC(C)CC4)ccc32)cc1	13%	-9%	-8%	/	/
Nc1ccc2nc(-c3ccc(Cl)cc3)[nH]c2c1	14µM*	7%	25µM*[quencher]	-19%	-6
CCn1cc2nc(SCC(=O)Nc3cc(OC)cc(OC)c3)n(Cc3ccc(Cl)cc3)c(=O)c2n1	?	-21%	?	/	/
CCC(=O)C1=C(c2cccc(OC)c2)N(C(=O)CC)n2c(nnc2C2CCCCC2)S1	?	-10%	-16%	/	/
COc1cccc(/C=C2\C(=O)C(=O)c3ccccc32)c1	13µM*	2%	-25%	-16%	-2
O=c1oc2ccccc2nc1/C=C(O)/C=C\c1ccccc1	28µM*	?	-26%	-18%	2
SMILES	Tau ThT inhib	Tau fibril FP	Tau fluor counter	Sfp inh	Coupling enz
CN(CC(=O)NC(=O)NCc1ccco1)Cc1nc2ccccc2c(=O)[nH]1	-13%	-11%	3%	89µM*	-2
Cc1cc(NC(=O)c2cc3cccc([N+](=O)[O-])c3[nH]2)ccc1F	/	?	25µM*[quencher]	-24%	-14
CCOc1ccccc1N(CC(=O)NCCSCc1ccco1)S(=O)(=O)c1ccccc1	/	/	/	-26%	-1
CCSC1=C(C#N)C(c2ccccc2C)CC(=O)N1 (stereo not drawn)	-6%	-1%	-4%	18%	2
Cc1ccnc(SCC(=O)c2ccc([N+](=O)[O-])cc2)n1	?	-3%	-17%	45µM*	0
COc1cc(OC)c(-c2c3cc(O)c(=O)cc-3oc3cc(O)c(O)cc23)cc1OC	13µM*	?	-24%	16µM*	-17
Cc1ccccc1-c1cncnc1NCc1cccnc1	/	/	/	79µM*	6
CCN(CC)c1ccc(/C=C(\C#N)C(N)=O)cc1	?	4%	-12%	10%	0
CC(C)COP(=O)(c1ccc(N(C)C)cc1)C(O)c1ccccn1 (stereo not drawn)	-13%	2%	-1%	79µM*	2
Cc1cc2nc(-c3cccnc3SCC(=O)NCc3ccco3)[nH]c2cc1C	?	-14%	-13%	40µM*	-11
CCN(CC)C(=O)c1sc2[nH]c(=S)n(-c3ccccc3)c(=O)c2c1C	-2%	2%	0%	79µM*	-8
COc1ccc(CNC(=O)CSCc2ccc(C)cc2)c(OC)c1	6%	5%	1%	/	/
Cc1ccc(C)c(NC(=O)C(=O)NCCc2csc(-c3ccc(C(F)(F)F)cc3)n2)c1	-5%	5%	-6%	/	/
CCOc1ccc(N2C(=O)CN(C)C2=S)cc1	1%	-3%	0%	-3%	0
CC(=O)Nc1ccc(SCCN2CCN(CCc3ccccc3)CCC2=O)cc1	/	/	/	50µM*	2
CC(/C=C1\SC(=S)N(CCCC(=O)Nc2ccc(C(=O)O)c(O)c2)C1=O)=C\c1ccccc1	5µM*	-9%	?	?	5
O=c1c(O)cc(C2Oc3cc(O)cc(O)c3CC2O)cc2c(C3Oc4cc(O)cc(O)c4CC3O)cc(O)c(O)c12 (stereo not drawn)	0.5µM*	1µM*	8.9µM*[quencher]	7.1µM*	-75*
Cc1ccc(C(=O)NCCN2C3=NC[C@@H](Cc4ccccc4)N3C[C@H]2Cc2ccc(O)cc2)cc1Br	?	5%	-15%	45µM*	0
COc1ccc(/C=N/Nc2ccccn2)cc1O	?	9%	-14%	50µM*	-4
COc1cccc(C(=O)NC(=S)Nc2ccc(N3CCCC3)cc2)c1	11µM*	11%	?	-4%	1
Cc1ccc(C)c(NC(=O)CSc2cn(CC(=O)N3CCCC3)c3ccccc23)c1	-1%	2%	-1%	/	/
CSCC[C@H](NC(=O)[C@H](CC(C)C)NC(=O)CNC(=O)[C@H](Cc1ccccc1)N(C)C(=O)[C@H](Cc1ccccc1)NC(=O)[C@H](CC(=O)O)NC(=O)[C@@H](N)CC(=O)O)C(N)=O	/	/	/	20%	0
